# From PubChem
# tim23-1 inh: growth inhibitors of tim23-1 mutant yeast. inhibition, % at 20 µM. 330,000 tested, 1.3% active. S. cerevisiae tim23-1 growth, BacTiter-Glo luminescence, 24 h. AID 463212;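 active = growth inhibition of the mutant yeast at or above 50%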;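 also: temperature-sensitive mutant grown at 25 °C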
# PfHsp90 yeast 2: growth inhibition of yeast expressing Plasmodium Hsp90; S. cerevisiae expressing PfHsp90, BacTiter-Glo ATP, 48 h; yeast lacking PDR1 and PDR3 efflux regulators; inhibition, % at 9.4 µM; 310,000 tested, 0.32% active; AID 504621;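 active = every replicate shows inhibition above about 80%, whatever the replicate mean, limit read from the data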
# SKKanGAS inh: SKKanGAS growth inhibition; inhibition, % at 7.5 µM; S. pyogenes SKKanGAS, kanamycin growth, BacTiter-Glo, 6 h; 300,000 tested, 1.3% active; AID 1662;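 active = mean replicate score, as percent of positive control median, at least 50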;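 also: strain carries kanamycin resistance gene driven by streptokinase promoter and grows in 40 µg/ml kanamycin; loss of luminescence reflects streptokinase promoter inhibition or plain growth inhibition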
# TIM10 inh: inhibits growth of TIM10 yeast strain; S. cerevisiae TIM10 strain growth, BacTiter-Glo luminescence, 24 h; inhibition, % at 10 µM; 330,000 tested, 1.4% active;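 active = inhibition of 40% or more at the single tested concentration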;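 also: wild-type TIM10 isogenic control strain grown at permissive 25 °C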
# tim10-1 inh: inhibits growth of tim10-1 mutant yeast; S. cerevisiae tim10-1 ts strain growth, BacTiter-Glo, 24 h; inhibition, % at 20 µM; 330,000 tested, 2.2% active; AID 463190;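 active = inhibition of at least 40%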;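 also: mutant grown at 25 °C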
# V-ATPase pHluor: alters yeast V-ATPase proton transport | S. cerevisiae, pHLuorin cytosolic pH fluorescence | response, % at 10 µM | 350,000 tested, 0.37% active; in the data active = response mostly above about 7.3%, no sharp cut-off; inactive = mostly below about 5.4%; also: actives read high
# tim10-1 confirm: confirmation of tim10-1 mutant yeast growth inhibitors; 7,400 tested, 56% active; inhibition, % at 20 µM; S. cerevisiae tim10-1 ts strain growth, BacTiter-Glo, 24 h; shares compounds with tim10-1 inh; AID 463213;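 active = inhibition of yeast growth at or above a set limit in either of two repeat tests at 20 µM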;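 also: tim10-1 mutant grown at permissive 25 °C to find synthetic lethal compounds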
# tim10 confirm: TIM10 yeast growth inhibition, confirmed; shares compounds with TIM10 inh; S. cerevisiae tim10 strain growth, BacTiter-Glo luminescence, 24 h; inhibition, % at 10 µM; 4,600 tested, 63% active; AID 463215;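 active = inhibition of yeast growth at or above a set limit in either of two replicates at 10 µM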; also: this counterscreen used the strain with wild-type TIM10
# tim23-1 conf: tim23-1 yeast growth inhibition, confirmed | S. cerevisiae tim23-1 growth, BacTiter-Glo luminescence, 24 h | shares compounds with tim23-1 inh | inhibition, % at 20 µM | 4,400 tested, 83% active;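 active = inhibition above about 39% in either of two replicate wells at 20 µM, limit read from the data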;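 also: temperature-sensitive tim23-1 mutant grown at 25 °C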
# Hits are given with their value; - = inactive; . = not tested or not shown. Rows were chosen to be rich in hits. Some 4.6% of all compounds tested hit in one or more screens of this group.
SMILES,tim23-1 inh,PfHsp90 yeast 2,SKKanGAS inh,TIM10 inh,tim10-1 inh,V-ATPase pHluor,tim10-1 confirm,tim10 confirm,tim23-1 conf
COc1ccc(-c2nc3n(c(=O)c2C#N)CCCS3)cc1,-,-,-,-,-,-,.,.,.
CC1CCN(S(=O)(=O)c2ccc3c(c2)CCN3C(=O)C2CCC2)CC1,-,-,-,-,-,-,.,.,.
CCCC(=O)N1CCN(c2nnc(-c3ccccc3)c3ccccc23)CC1,-,-,-,-,-,-,.,.,.
O=C(c1cc(-c2ccc(O)cc2)on1)N1CCN(c2ccc(F)cc2)CC1,51.8,-,-,41.1,48.9,-,-,40.6,46.4
CC(C)(C)c1ccc(/C=N/NC(=S)NCc2ccccc2)cc1,-,-,-,-,-,-,.,.,.
CCOc1ccc(NC2=CC(=O)CC(c3ccco3)C2)cc1 (stereo not drawn),-,.,-,-,-,-,.,.,.
COc1ccc(C2=CC(=O)N(Nc3ccccc3)C2=O)cc1,81,.,.,54,49,.,50,55,77
COc1ccccc1C(=O)NNC(=O)c1ccc(C)cc1,-,-,-,-,-,-,.,.,.
Cc1c(C(=O)N2CCN(CC(=O)Nc3ccccc3Cl)CC2)oc2ccc(Br)cc12,-,.,.,-,-,-,.,.,.
CCC[n+]1c2ccccc2cc2ccccc21,56.1,-,-,66.5,68.0,-,65.5,61.5,60.2
CC(C)(C)c1ccc(/C=C(\C#N)C(=O)NC2CC2)cc1,85,.,-,58,51,-,78,65,51
O=c1cnn(-c2ccccc2)c(-c2ccccc2)c1,65.2,-,-,75.6,54.2,-,62.2,63.6,70.1
Cc1ccc(O)c(-c2cc(-c3ccccc3C)[nH]n2)c1,-,-,-,66.2,51.9,-,-,-,.
Nc1cc(N)nc(SCC(=O)NC2CCCCCCC2)n1,-,-,.,-,-,-,.,.,.
COc1ccc(CCNC(=O)COC(=O)Cc2c[nH]c3ccccc23)cc1OC,-,.,.,-,-,-,.,.,.
O=C(Nc1nnc(S(=O)(=O)N2CCCCCC2)s1)c1ccccc1F,56.0,-,-,-,47.2,-,31.9,.,54.6
O=C1C(C2=C(O)c3ccccc3C2=O)=Nc2ccccc21,62,-,-,56,51,-,-,54,73
Cn1c(-c2ccccc2)cc2ccccc21,-,-,-,-,-,-,.,.,.
CC(=O)CC(=O)Nc1ccc(Cl)cn1,-,-,-,-,-,-,.,.,.
Cc1ccccc1-n1ncc2c([N+](=O)[O-])cc([N+](=O)[O-])cc21,77,-,-,68,48,-,35,75,-
CCn1c(C(=O)NC(C)c2ccc3c(c2)OCCO3)cc2sccc21 (stereo not drawn),53,-,-,-,44,-,32,.,46
CC1(C)C2CC[C@]3(C)C(CC=C4[C@@H]5C[C@@](C)(CO)[C@@H](O)C[C@]56C[C@@H](OC6=O)[C@]43C)[C@@]2(C)CC[C@@H]1O (stereo partly drawn),-,-,-,-,-,-,.,.,.
O=c1c(O)c(-c2cccs2)oc2ccccc12,-,-,76,65,42,-,35,71,.
CN(N)c1nc(-c2ccccc2)cc(-c2ccccc2)n1,56.2,-,-,49.5,44.3,-,39.3,43.2,54.3
COc1ccc(OC)c(/C=C/C(=O)OCC(=O)NCc2ccccc2)c1,-,-,.,-,-,-,.,.,.
SMILES,tim23-1 inh,PfHsp90 yeast 2,SKKanGAS inh,TIM10 inh,tim10-1 inh,V-ATPase pHluor,tim10-1 confirm,tim10 confirm,tim23-1 conf
COc1ccc2cc3cc(C(=O)NCCN4CCc5ccccc5C4)oc3nc2c1,63,-,-,86,75,-,68,-,-
C#C[C@]1(O)CC[C@H]2[C@@H]3CCc4cc(O)ccc4[C@H]3CC[C@@]21C,51.6,-,-,-,49.8,-,34.2,.,49.1
COc1ccccc1NC(=O)c1ccc([N+](=O)[O-])o1,78.6,.,-,47.2,66.3,-,56.2,45.8,72.3
CCCC(C)c1oc(=O)cc(O)c1C (stereo not drawn),-,-,.,-,-,-,.,.,.
COc1cccc(/C=N/NC(=O)CN(C)S(=O)(=O)c2ccccc2)c1OC,-,-,.,-,-,-,.,.,.
Cc1nn2c(-c3ccc(F)cc3)ccnc2c1Br,-,-,-,-,-,-,.,.,.
Cc1ccc(-c2cc3c(N=O)c4ccccc4c-3n[nH]2)cc1,-,-,-,44,43,-,-,29,.
O=C(Nc1scc(-c2ccc(Br)cc2)c1C(=O)O)c1ccccc1F,88,-,78,74,74,-,82,91,89
CC(C)n1cnc2c(NCc3ccc(S(N)(=O)=O)cc3)nc(NCc3ccc(S(N)(=O)=O)cc3)nc21,-,.,-,-,-,-,.,.,.
CCOc1ccccc1CNC(=O)c1ccc(NC(=O)C2=C(C)OCCS2)cc1,-,-,-,-,-,-,.,.,.
O=c1c2c(-c3cccs3)csc2ncn1/N=C/c1ccccn1,60.9,-,-,-,56.3,-,60.0,.,62.5
CC(=O)N1c2cc3ccccc3cc2N(C(C)=O)c2cc3ccccc3cc21,.,-,.,.,.,-,.,.,.
O=C(N/N=C/c1ccc([N+](=O)[O-])s1)C(O)c1ccccc1 (stereo not drawn),-,-,-,-,-,-,.,.,.
CCSc1nsc(NC(=O)Nc2cccc(F)c2)n1,78,-,66,69,61,-,72,60,84
CCSC1=NCCN1C(=O)Cc1ccc(-c2ccccc2)cc1,67,.,-,76,77,-,76,74,-
Cc1ccc(-c2nnc(N3CCN(C(=O)c4cccs4)CC3)c3ccccc23)cc1,69.1,-,-,-,54.7,-,49.9,.,59.0
COc1ccc(N2CCCC2)c(NC(=O)c2ccc([N+](=O)[O-])o2)c1,68.3,-,-,70.6,62.1,-,51.5,79.7,42.6
O=C(NC(Nc1nc2ccc([N+](=O)[O-])cc2s1)(C(F)(F)F)C(F)(F)F)c1ccccc1Cl,71.4,-,-,66.0,77.7,-,75.6,67.8,86.0
O=C(NCCOC12CC3CC(CC(C3)C1)C2)c1cccc(Br)c1,52.9,-,-,44.2,42.5,-,32.8,45.7,46.4
O=C1C(Cl)=C(NCc2cccnc2)C(=O)c2ccccc21,68.7,-,-,-,45.5,-,-,.,64.4
CCSc1nnc2ccc(-c3cccs3)nn12,-,-,-,-,-,-,.,.,.
